The source made the active and inactive calls. The calls were made as follows: active = hit-call score of the fitted dose curve at least 0.9, where 1 is the maximum; inactive = score below 0.9.
Test: CCTE_Shafer_MEA_dev_correlation_coefficient_mean: CCTE's Neural Network Formation Assay for Mean Correlation Coefficient, Shafer Lab (AID 2284093);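 as to AC50: well mean pairwise spike train correlation integrated as AUC over recording days 5 to 12; potency fitted for loss of correlation relative to DMSO vehicle wells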
Outline: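 Extracellular firing from rat cortical networks on 48-well MEAs, DMSO-referenced, negative fitting direction. Compound present from plating to DIV12; mean pairwise correlation per well integrated over DIV5–12 recordings by trapezoidal AUC.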
With O=P1(N(CCCl)CCCl)NCCCO1 (stereo unspecified) the outcome was “inactive”.
In the case of OCC(F)(F)OC(F)(F)C(F)(F)OC(F)(F)CO, the outcome is reported as “inactive”.
In the case of O=C(O)C(F)(F)OC(F)(F)C(F)(F)OC(F)(F)F, the AC50 is reported as 3780 nM (active).
In the case of OCC(F)(F)OC(F)(F)C(F)(F)OC(F)(F)C(F)(F)OC(F)(F)CO, the outcome is reported as “inactive”.
With c1ccc(OP(Oc2ccccc2)Oc2ccccc2)cc1 the outcome was “inactive”.
For c1cc2c3c(cccc3c1)CC2, the outcome was “inactive”.
With O=C(O)C(F)(OC(F)(F)C(F)(F)C(F)(F)F)C(F)(F)F (stereo unspecified) the outcome was “inactive”.
For O=C(O)C(F)(F)OC(F)(F)C(F)(F)OC(F)(F)C(=O)O, the outcome was “inactive”.
For O=C(O)C=CC(F)(C(F)(F)F)C(F)(F)F, the outcome was “inactive”.
For CO/N=C(/C(=O)OC)c1ccccc1COc1ccccc1C, the AC50 was 765 nM (active).
With CC(O)C(F)(F)C(F)(F)F (stereo unspecified) the outcome was “inactive”.

Reference: PubChem BioAssay (EPA / NIEHS)
